From PubChem
LmPK inh – inhibitors of Leishmania mexicana pyruvate kinase. Q27686. purified LmPK, Kinase-Glo ATP luminescence, 1 h. Potency, µM (titrated, usually from 57.5 µM), hits mostly inhibitors. actives 0.37% (n = 290,000). AID 1721
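Purified LmPK (0.1 nM) with 0.5 mM PEP and 0.1 mM ADP in imidazole buffer pH 7.2 with MgCl2/KCl, 1 h at room temperature. ATP formed was read by luciferase luminescence and normalized to no-enzyme and uninhibited controls.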
Sm TGR block – inhibitors of Schistosoma mansoni thioredoxin glutathione reductase; purified TGR, DTNB reduction, TNB absorbance 405 nm; Potency, µM (titrated, usually from 114 µM), actives largely listed as inhibitors; actives 3% (n = 360,000); also: nearly all actives have a fitted effect of over 60% in size
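First, TGR (20 nM dispensed) and NADPH were mixed with compound. Second, a 15 min room-temperature incubation followed. Third, further NADPH and then DTNB were added to start the reaction. Finally, TNB absorbance was monitored kinetically.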
TbPYK inhibitor – T. brucei pyruvate kinase inhibition | Q57TT1 | actives 0.12% (n = 410,000) | Potency, µM (series often up to 76.8 µM), hits mostly inhibitors | AID 624173 | TbPYK enzyme, Kinase-Glo Plus ATP luminescence, 45 min; also: nearly all actives have a fitted effect of over 50% in size
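Enzyme and substrate buffer are dispensed first and compound is pin-transferred. ADP at 130 uM final then starts the reaction, which runs 45 min at room temperature. Detection reagent is added for 10 min before luminescence is imaged.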
Shiga toxin inh – Shiga toxin inhibition; Vero cells, Shiga toxin protein synthesis inhibition reporter; inhibition, % at 38.7 µM; actives 9.2% (n = 290,000); AID 2315; in the data active = inhibition mostly above about 28%, no sharp cut-off; inactive = mostly below about 43%
Giardia FBPA inh – inhibitors of Giardia lamblia fructose-1,6-bisphosphate aldolase; actives 0.71% (n = 290,000); purified Giardia FBPA; Potency, µM (doses to about 59.6 µM), most hits filed as inhibitors; AID 2451; also: nearly all actives have a fitted effect of over 55% in size
Target sequence (A8B2U2 whole entry, looked up): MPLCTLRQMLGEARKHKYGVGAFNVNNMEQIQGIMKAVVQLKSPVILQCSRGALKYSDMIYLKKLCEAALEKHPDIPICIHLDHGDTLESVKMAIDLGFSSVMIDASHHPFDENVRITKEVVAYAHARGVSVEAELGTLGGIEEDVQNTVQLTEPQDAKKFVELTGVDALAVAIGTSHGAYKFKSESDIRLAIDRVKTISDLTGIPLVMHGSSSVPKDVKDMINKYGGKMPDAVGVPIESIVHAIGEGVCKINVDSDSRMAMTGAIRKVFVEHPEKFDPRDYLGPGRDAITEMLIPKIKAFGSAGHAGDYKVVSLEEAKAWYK
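Giardia FBPA (40 nM reagent) was preincubated 10 min at RT with compound (up to 57.5 uM final), then substrate plus GAPDH/TPI/NAD/arsenate coupling system with diaphorase/resazurin was added; resorufin fluorescence (525/598 nm) was read after 20 min.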
CHX counter – affects cycloheximide protein synthesis inhibition readout, counter-screen. cell reporter, cycloheximide protein synthesis inhibition counterscreen. max response, %. actives 12% (n = 300,000). AID 2314; in the data active = max response mostly above about 13%, no sharp cut-off; inactive = mostly below about 14%; also: read at 38.3 µM for the half of the compounds with a filed dose
Hits are given with their value; [ ] = remark or other dose. Many of the other results were omitted from the sample, so hits are more common in it than they were. Unless noted, calls follow the shape of the dose curve; as a rule, active = well fitted curve in the direction sought with a large enough effect; inconclusive = small, poorly fitted or top-dose-only effect, or another doubt; inactive = no such curve, though single readings can be large; an effect the other way counts as inactive or inconclusive.

`CC(=O)N1CCCc2cc(S(=O)(=O)N(C)CC(=O)Nc3cccc(Cl)c3C)ccc21` gave Sm TGR block inactive and TbPYK inhibitor inactive.
For Cc1ccc2oc(-c3ccc(Cl)c(NC(=O)c4cc5ccccc5o4)c3)nc2c1 the results were Sm TGR block inactive and TbPYK inhibitor inactive.
Screening CCn1ncc(/C=N\NC(=O)Cc2ccc([N+](=O)[O-])cc2)c1C returned LmPK inh inactive, Sm TGR block inactive, TbPYK inhibitor inactive, Shiga toxin inh inactive, Giardia FBPA inh inactive and CHX counter inactive.
`COc1ccc(OC)c(CCNC(=O)c2nn(C)c3c2CSc2ccccc2-3)c1` gave Sm TGR block inconclusive and TbPYK inhibitor inactive.
`Cc1ccc(Oc2ncnc3sccc23)cc1` gave LmPK inh inactive, Sm TGR block inactive, TbPYK inhibitor inactive, Shiga toxin inh 91, Giardia FBPA inh inactive and CHX counter 55.
Cc1ccc(S(=O)(=O)NCCc2nnc3ccc(N4CCOCC4)nn23)cc1 was read as TbPYK inhibitor inactive.
`C/C(=C\C(=O)c1ccccc1)NNC(=O)c1ccc(Cl)cc1` gave LmPK inh inactive, Sm TGR block inactive, TbPYK inhibitor inactive, Giardia FBPA inh inactive and CHX counter 22.
For COCCNC(=O)c1ccc(Cl)c(Cl)c1 the results were LmPK inh inactive, Sm TGR block inactive, TbPYK inhibitor inactive, Shiga toxin inh inactive, Giardia FBPA inh inactive and CHX counter inactive.
For Cc1cc(C)cc(-n2c(SCC(=O)NC3CCCCC3)nc3c([nH]c4ccccc43)c2=O)c1 the results were Sm TGR block inactive and TbPYK inhibitor inactive.
Cc1ccccc1C(=O)NC(=S)Nc1ccc(N2CCOCC2)cc1 was read as LmPK inh inactive, Sm TGR block inconclusive, TbPYK inhibitor inactive, Shiga toxin inh inactive, Giardia FBPA inh inactive and CHX counter 11.
CC1C(=O)NN=C1C(=O)N/N=C/c1ccco1 (stereo not drawn) was read as LmPK inh inconclusive, Sm TGR block inactive, TbPYK inhibitor inactive, Shiga toxin inh 48, Giardia FBPA inh inactive and CHX counter 53.
`COc1ccc(NC(=O)c2ccncc2)cc1S(=O)(=O)N1CCCCC1` gave TbPYK inhibitor inactive.
`Oc1c(-c2cc(-c3ccco3)[nH]n2)ccc2ccccc12` gave LmPK inh inactive, Sm TGR block inactive, TbPYK inhibitor inactive, Shiga toxin inh 149, Giardia FBPA inh inactive and CHX counter 48.
Screening COc1ccc(C(C)C(=O)c2ccc(O)cc2O)cc1 (stereo not drawn) returned Giardia FBPA inh inactive.
`CCc1ccccc1N(c1nc(-c2ccc(OC)c(OC)c2)no1)c1nc(-c2ccc(OC)c(OC)c2)no1` gave Sm TGR block inactive and TbPYK inhibitor inactive.
Screening CN(C(=O)c1ccco1)c1nnc(-c2ccc(F)cc2)s1 returned LmPK inh inactive, Sm TGR block inactive, TbPYK inhibitor inactive, Shiga toxin inh 85, Giardia FBPA inh inactive and CHX counter 51.
Screening CCN(CC)S(=O)(=O)c1ccc(C)c(C(=O)Oc2cccc(-c3cnc4ccccc4n3)c2)c1 returned LmPK inh inactive, Sm TGR block inactive, TbPYK inhibitor inactive, Shiga toxin inh inactive, Giardia FBPA inh inactive and CHX counter inactive.
`c1ccc2nc3ccccc3cc2c1` gave Shiga toxin inh 47, Giardia FBPA inh inactive and CHX counter 40.
For CCOC(=O)Cn1ccc(NC(=O)c2ccc3c(c2)OCO3)n1 the results were LmPK inh inactive, Sm TGR block inactive, TbPYK inhibitor inactive, Shiga toxin inh inactive, Giardia FBPA inh inactive and CHX counter 30.6.
`CCOC(=O)c1c(N)sc(C(=O)OCCOC)c1C` gave LmPK inh inactive, Sm TGR block inactive, TbPYK inhibitor inactive, Shiga toxin inh 59, Giardia FBPA inh inactive and CHX counter 35.
